The text below walks through data of PubChem BioAssay (NCATS).

Molecules are shown by their SMILES. Records with an inconclusive call do not appear. A call without a number means that no potency is given here. Unmarked numbers belong to inactive results. Calls of active or inactive are those of the source. Calls follow the shape of the dose curve; as a rule, active = well fitted inhibition curve with a large enough effect; inconclusive = small, poorly fitted or top-dose-only effect; inactive = flat fitted curve, though single readings scatter. Where a SMILES comes first, the peptide text is derived from it. [ ]: non-standard residue; d: D form. Hyp = O=C(O)[CH]1C[CH](O)CN1; Phe(ol) = N[CH](CO)Cc1ccccc1; Iva = CC[C](C)(N)C(=O)O; Aib = CC(C)(N)C(=O)O
Potency is read from the fitted curve at half-maximal effect.

A short description of this assay: P-glycoprotein substrates identified in KB-8-5-11 adenocarcinoma cell line, qHTS therapeutic library screen (AID 1346987). Also: nearly all actives have a fitted effect of over 65% in size. The settings on record: KB-8-5-11 (P-gp overexpressing) viability, CellTiter-Glo, 72 h; series mostly up to 44.5 µM. In short, it runs like this: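 Compounds are pinned in dose-response onto KB-8-5-11 cells (500 cells/well, colchicine-free medium) and left 72 h at 37 degree C. CellTiter-Glo luminescence then yields AC50 values.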
Background: qHTS replaces the single test concentration by a dilution series.
On to `CCC(C)(NC(=O)C(CCC(N)=O)NC(=O)C1CC(O)CN1C(=O)C(C)(C)NC(=O)C(C)(C)NC(=O)C(CC(C)C)NC(=O)CNC(=O)C(NC(=O)C(C)(C)NC(=O)C(C)(C)NC(=O)C(C)(C)NC(=O)C(Cc1ccccc1)NC(C)=O)C(C)C)C(=O)N1CC(O)CC1C(=O)NC(C)(C)C(=O)NC(CO)Cc1ccccc1` (stereo not drawn) (Ac-F[Aib][Aib][Aib]VGL[Aib][Aib][Hyp]Q[Iva][Hyp][Aib][Phe(ol)]; configuration not given here), for which the activity change, negative = cytotoxicity was -10.8% [at 9.29 µM]. Turning to `CC(C)(C)CC(=O)OCC(=O)[C@@]12OC(C)(C)O[C@@H]1C[C@H]1[C@@H]3CCC4=CC(=O)C=C[C@]4(C)[C@@]3(F)[C@@H](O)C[C@@]12C`, the Potency entry is “inactive”.

As to `CCCC1([C@H](O)C/C=C/[C@H]2[C@H](O)CC(=O)[C@@H]2CCCCCCC(=O)OC)CCC1`, the Potency result was “inactive”.

As for `CCCCOC(=O)C(=O)Nc1cccc(-c2nn[nH]n2)c1`, the Potency entry is “inactive”. Turning to `CCCc1cc(C)n(C)c(=O)c1CN(C)C(=O)c1cc(-c2ccc(N3CCN(C(C)C)CC3)nc2)cc2c1cnn2C(C)C`, the Potency result is “inactive”. The same measure, in the same setting: the same measure for `CCCC(=O)N1CCCN(c2nc(N)c3cc(OC)c(OC)cc3n2)CC1`: “inactive”; for `CCC(=O)Oc1ccc2c(c1)CC[C@@H]1[C@@H]2CC[C@]2(C)[C@@H](OC(=O)CC)CC[C@@H]12`: 10.3 µM (active).

As for `CC[C@H](C)/C=C(C)/C=C/C1=CC2=C(Cl)C(=O)[C@](C)(O)[C@H](OC(C)=O)[C@H]2CO1`, the Potency result is “inactive”.
